Screens (PubChem)
Rab2A wt mod: changes GTP binding to wildtype dog Rab2A, up or down | AID 760 | P61105 | GTP binding activity, % at 10 µM | GST-Rab2 wt beads, Bodipy-GTP binding, flow cytometry | actives 0.19% (n = 190,000);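 active = GTP binding activity at least 20 points away from 100%, either lowered or raised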;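 note: 0% = beads with excess unlabeled GTP and 100% = no-compound control corrected for plate trend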
Rab7 wt modul: alters GTP binding to wildtype dog Rab7; GST-Rab7 beads, fluorescent GTP binding, flow cytometry; actives lie on both sides; untreated = 100%, excess cold GTP = 0%; GTP binding activity (percent of control), % at 10 µM; actives 0.055% (n = 190,000); AID 758;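 active = fluorescent GTP binding to Rab7 beads changed by at least 20 points from the 100% baseline, either direction, mostly lower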;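 note: median green fluorescence of bound Bodipy-FL-GTP per Rab7 bead population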
Rac1 mut GTP: alters GTP binding to activated mutant human Rac1 | percent activity (GTP binding), % at 10 µM | actives 0.11% (n = 190,000) | P63000 | GST-Rac1 activated beads, fluorescent GTP binding, flow cytometry; actives lie on both sides; 100% means binding = to untreated wells;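 active = GTP binding at least 20 percentage points away from the 100% baseline, in either direction, so actives lie on both sides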
Cdc42 wt GTP: human Cdc42 wildtype GTP binding change, either direction. percent activity (GTP binding), % at 10 µM. actives 0.2% (n = 190,000). GST-Cdc42 beads, Bodipy-GTP binding, flow cytometry; actives lie on both sides. P60953. AID 761;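 active = percent activity GTP binding at least 20 points away from the 100% baseline, either down as inhibitor or up as activator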;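 note: median bead fluorescence of bound Bodipy-FL-GTP at 100 nM; 0% = excess unlabeled GTP control and 100% = no compound control; below 100% means less GTP binding so inhibitor and above means activator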
Target sequence (P60953 whole entry, looked up): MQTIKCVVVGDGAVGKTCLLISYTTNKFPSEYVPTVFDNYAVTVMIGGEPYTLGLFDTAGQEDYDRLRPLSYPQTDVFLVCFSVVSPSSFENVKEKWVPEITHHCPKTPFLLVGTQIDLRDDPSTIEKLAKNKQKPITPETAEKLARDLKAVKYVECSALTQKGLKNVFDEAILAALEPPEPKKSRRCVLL
Rac1 wt modul: modulators of human Rac1 wildtype GTP binding; GTP binding activity (% of control), % at 10 µM; actives 0.27% (n = 190,000); P63000; GST-Rac1 beads, fluorescent GTP binding, flow cytometry; actives lie on both sides; 0 = cold GTP competed, 100 = untreated;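 active = GTP binding activity at least 20 points away from the 100% control level, either lower or higher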
HRas wt GTP bind: modulators of GTP binding to human HRas wildtype; GST-Ras wt beads, Bodipy-FL-GTP binding, flow cytometry; actives lie on both sides; AID 759; P01112; GTP binding activity, % at 10 µM; actives 0.14% (n = 190,000);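 active = GTP binding activity at least 20% away from the 100% baseline, either lowered as inhibitor or raised as activator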;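 note: 0% = unlabeled GTP competition control and 100% = no-compound control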
Target sequence (P01112 whole entry, looked up): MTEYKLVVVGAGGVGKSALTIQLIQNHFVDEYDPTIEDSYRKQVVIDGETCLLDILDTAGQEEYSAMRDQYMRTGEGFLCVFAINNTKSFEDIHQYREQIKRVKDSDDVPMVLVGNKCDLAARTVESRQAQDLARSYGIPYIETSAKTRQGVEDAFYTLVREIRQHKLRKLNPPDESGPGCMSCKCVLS
* = called active by the depositor; [ ] = another dose, or the depositor's remark. The list is not random: actives were taken first. Their share in the collection is about 0.37%.

How did c1ccc(CN(Cc2ccccc2)c2nn[nH]n2)cc1 do in these assays?
Rab2A wt mod: 92; Rab7 wt modul: 103; Rac1 mut GTP: 89; Cdc42 wt GTP: 91; Rac1 wt modul: 94; HRas wt GTP bind: 93

How did Cc1ccc(-c2ccc(/C=C(\C#N)C(=O)Nc3cc(C)nn3-c3ccccc3)o2)cc1 do in these assays?
Rab2A wt mod: 109; Rab7 wt modul: 107; Rac1 mut GTP: 120*[activator]; Cdc42 wt GTP: 101; Rac1 wt modul: 97; HRas wt GTP bind: 127*[activator]

How did O=c1[nH]c(N/N=C\c2ccc3c(c2)OCO3)nc2ccccc12 do in these assays?
Rab2A wt mod: 77*; Rab7 wt modul: 85; Rac1 mut GTP: 86; Cdc42 wt GTP: 78*; Rac1 wt modul: 67*; HRas wt GTP bind: 80*

What do the screens show for `CCOC(=O)c1cnn(-c2cc(Oc3ccccc3C)ncn2)c1N`?
Rab2A wt mod: 96; Rab7 wt modul: 94; Rac1 mut GTP: 96; Cdc42 wt GTP: 95; Rac1 wt modul: 98; HRas wt GTP bind: 97

Results for Fc1ccc(-n2nnc(-c3cnc4ccccc4c3)n2)cc1 ?
Rab2A wt mod: 96; Rab7 wt modul: 103; Rac1 mut GTP: 97; Cdc42 wt GTP: 97; Rac1 wt modul: 98; HRas wt GTP bind: 98

What do the screens show for `CCOC(=O)c1c2c3c(cccc3[nH]c1=O)C(=O)c1ccccc1-2`?
Rab2A wt mod: 65*; Rab7 wt modul: 84; Rac1 mut GTP: 80; Cdc42 wt GTP: 63*; Rac1 wt modul: 76*; HRas wt GTP bind: 66*

Results for O=C(O)c1ccc(/C=N/NC(=O)c2cc(-c3ccc4c5c(cccc35)CC4)n[nH]2)cc1 ?
Rab2A wt mod: 80; Rab7 wt modul: 92; Rac1 mut GTP: 91; Cdc42 wt GTP: 78*; Rac1 wt modul: 76*; HRas wt GTP bind: 84

Results for COc1ccc(/C=N/n2c(N)c(S(=O)(=O)c3cccs3)c3nc4ccccc4nc32)cc1OC ?
Rab2A wt mod: 49*; Rab7 wt modul: 75*; Rac1 mut GTP: 74*; Cdc42 wt GTP: 61*; Rac1 wt modul: 57*; HRas wt GTP bind: 56*

What do the screens show for `CC(=O)Nc1ccc(Nc2nc(C)c([N+](=O)[O-])c(Nc3ccccc3)n2)cc1`?
Rab2A wt mod: 99; Rab7 wt modul: 99; Rac1 mut GTP: 101; Cdc42 wt GTP: 99; Rac1 wt modul: 105; HRas wt GTP bind: 99

What do the screens show for `CCOC(=O)c1nn(-c2ccccc2)c(=O)cc1SC(C)C`?
Rab2A wt mod: 63*; Rab7 wt modul: 96; Rac1 mut GTP: 96; Cdc42 wt GTP: 99; Rac1 wt modul: 97; HRas wt GTP bind: 95

How did Nc1c(S(=O)(=O)c2ccccc2)c2nc3ccccc3nc2n1C1CC1 do in these assays?
Rab2A wt mod: 86; Rab7 wt modul: 91; Rac1 mut GTP: 90; Cdc42 wt GTP: 82; Rac1 wt modul: 78*; HRas wt GTP bind: 85

What do the screens show for `NC(=S)N=Nc1c(O)[nH]c2ccccc12`?
Rab2A wt mod: 84; Rab7 wt modul: 95; Rac1 mut GTP: 96; Cdc42 wt GTP: 92; Rac1 wt modul: 87; HRas wt GTP bind: 86

What do the screens show for `O=c1c2c(nc3nc(NCc4cccc5ccccc45)[nH]n13)CCC2`?
Rab2A wt mod: 87; Rab7 wt modul: 98; Rac1 mut GTP: 88; Cdc42 wt GTP: 86; Rac1 wt modul: 93; HRas wt GTP bind: 91

Results for NC1=NC(=O)/C(=C/c2cn(CCC(=O)O)nc2-c2ccc(F)cc2)S1 ?
Rab2A wt mod: 98; Rab7 wt modul: 98; Rac1 mut GTP: 100; Cdc42 wt GTP: 97; Rac1 wt modul: 96; HRas wt GTP bind: 97

How did CN1CC(=O)NC1=NC(=O)c1ccc(Cl)c(S(=O)(=O)N2CCCCCC2)c1 do in these assays?
Rab2A wt mod: 89; Rab7 wt modul: 89; Rac1 mut GTP: 92; Cdc42 wt GTP: 92; Rac1 wt modul: 91; HRas wt GTP bind: 94

How did N#Cc1c(N)nc2c(c1-c1ccccc1)CCC2 do in these assays?
Rab2A wt mod: 97; Rab7 wt modul: 94; Rac1 mut GTP: 92; Cdc42 wt GTP: 98; Rac1 wt modul: 96; HRas wt GTP bind: 97

Results for O=C1C(=O)c2ccc(-c3ccccc3)cc2-c2ccccc21 ?
Rab2A wt mod: 99; Rab7 wt modul: 101; Rac1 mut GTP: 99; Cdc42 wt GTP: 97; Rac1 wt modul: 107; HRas wt GTP bind: 100

How did N#CC(C#N)=C1C=CC=CN1/C(=C\c1ccccc1)C(=O)c1cccs1 do in these assays?
Rab2A wt mod: 95; Rab7 wt modul: 99; Rac1 mut GTP: 90; Cdc42 wt GTP: 81; Rac1 wt modul: 98; HRas wt GTP bind: 96

How did CNc1ncc(C(=O)c2ccccc2)s1 do in these assays?
Rab2A wt mod: 99; Rab7 wt modul: 99; Rac1 mut GTP: 99; Cdc42 wt GTP: 101; Rac1 wt modul: 101; HRas wt GTP bind: 102

How did Cc1cc(=O)[nH]c2c(N=Nc3ccc(O)cc3)c(N)nn12 do in these assays?
Rab2A wt mod: 64*; Rab7 wt modul: 84; Rac1 mut GTP: 79*; Cdc42 wt GTP: 60*; Rac1 wt modul: 56*; HRas wt GTP bind: 63*

What do the screens show for `CCNC(=S)N=Nc1c(O)[nH]c2ccc([N+](=O)[O-])cc12`?
Rab2A wt mod: 65*; Rab7 wt modul: 83; Rac1 mut GTP: 80; Cdc42 wt GTP: 65*; Rac1 wt modul: 58*; HRas wt GTP bind: 67*

How did Cc1ccccc1OCCn1cc(C(=S)N2CCN(C)CC2)c2ccccc21 do in these assays?
Rab2A wt mod: 104; Rab7 wt modul: 105; Rac1 mut GTP: 100; Cdc42 wt GTP: 102; Rac1 wt modul: 107; HRas wt GTP bind: 104

What do the screens show for `CCOC(=O)c1c2c3c(c(Cl)ccc3[nH]c1=O)C(=O)c1ccccc1-2`?
Rab2A wt mod: 44*; Rab7 wt modul: 88; Rac1 mut GTP: 65*; Cdc42 wt GTP: 41*; Rac1 wt modul: 45*; HRas wt GTP bind: 44*

Results for Cc1ccc(-c2nnc3c4ccccc4c(C)nn23)cc1NC(=O)CN1CCOCC1 ?
Rab2A wt mod: 94; Rab7 wt modul: 95; Rac1 mut GTP: 97; Cdc42 wt GTP: 96; Rac1 wt modul: 97; HRas wt GTP bind: 96
